{"source": "the supplement of paper PMC11732987", "about": "“Enantioselective OTUD7B fragment discovery through chemoproteomics screening and high-throughput optimisation” (Communications Chemistry, 2025)", "assay_in_all_cases": "log2 ratio of Biotin-Ahx-Ub-VS probe labelling (fragment/DMSO); higher = less target engagement (more negative = stronger competition), active = hit call of the paper (q ≤ 0.05, log2 ratio ≤ -1)", "conditions_in_all_cases": "compound concentration: 200 uM; treatment time: 3 h", "key": {"ALG13": {"molecular_target": "T1, ALG13 (UniProt Q9NP73)", "T1 sequence (whole entry)": "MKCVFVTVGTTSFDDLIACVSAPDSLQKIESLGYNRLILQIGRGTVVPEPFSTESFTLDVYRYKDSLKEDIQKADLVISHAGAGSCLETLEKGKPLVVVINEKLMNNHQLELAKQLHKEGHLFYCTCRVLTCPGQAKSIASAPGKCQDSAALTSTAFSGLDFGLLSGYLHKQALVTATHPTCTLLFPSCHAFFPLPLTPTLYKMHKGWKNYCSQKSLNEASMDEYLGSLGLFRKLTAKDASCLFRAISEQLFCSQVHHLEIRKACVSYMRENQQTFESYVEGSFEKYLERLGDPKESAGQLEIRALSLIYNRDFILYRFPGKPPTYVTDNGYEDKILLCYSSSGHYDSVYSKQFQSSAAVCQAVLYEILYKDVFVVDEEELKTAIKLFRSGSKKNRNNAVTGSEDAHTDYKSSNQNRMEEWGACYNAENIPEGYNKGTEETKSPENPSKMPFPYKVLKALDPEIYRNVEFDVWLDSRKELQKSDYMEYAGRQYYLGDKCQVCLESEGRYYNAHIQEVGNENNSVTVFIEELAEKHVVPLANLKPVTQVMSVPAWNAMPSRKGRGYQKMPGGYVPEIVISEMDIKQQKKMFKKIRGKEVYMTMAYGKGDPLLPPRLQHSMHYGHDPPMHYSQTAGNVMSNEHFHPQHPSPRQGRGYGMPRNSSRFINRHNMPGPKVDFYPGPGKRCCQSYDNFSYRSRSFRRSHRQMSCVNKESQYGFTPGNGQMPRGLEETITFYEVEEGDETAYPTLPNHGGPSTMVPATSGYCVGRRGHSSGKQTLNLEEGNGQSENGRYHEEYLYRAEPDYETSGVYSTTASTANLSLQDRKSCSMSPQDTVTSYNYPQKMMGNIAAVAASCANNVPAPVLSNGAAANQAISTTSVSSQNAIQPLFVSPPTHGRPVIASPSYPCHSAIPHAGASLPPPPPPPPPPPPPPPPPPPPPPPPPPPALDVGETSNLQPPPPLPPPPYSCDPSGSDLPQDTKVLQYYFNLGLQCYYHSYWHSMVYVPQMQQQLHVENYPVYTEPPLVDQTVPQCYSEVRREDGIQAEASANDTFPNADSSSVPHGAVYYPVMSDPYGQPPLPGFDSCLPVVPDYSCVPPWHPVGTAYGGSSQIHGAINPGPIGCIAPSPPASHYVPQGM", "how_it_was_run": "(§1)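 In triplicate, 495 µg of HEK293T lysate per sample was incubated with fragment at 200 µM or vehicle for 3 h. Biotin-Ahx-Ub-VS was then added to 0.5 µM final for 1 h, and labelled DUBs were captured with NeutrAvidin, digested with LysC and trypsin, and measured by diaPASEF LC-MS/MS. Data are average log2 fragment/vehicle ratios by unpaired t-test from global-median-normalised Spectronaut label-free quantities, restricted to proteins with ≥2 unique peptides.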"}, "ATXN3": {"molecular_target": "ATXN3 (UniProt P54252)", "sequence (P54252 whole entry)": "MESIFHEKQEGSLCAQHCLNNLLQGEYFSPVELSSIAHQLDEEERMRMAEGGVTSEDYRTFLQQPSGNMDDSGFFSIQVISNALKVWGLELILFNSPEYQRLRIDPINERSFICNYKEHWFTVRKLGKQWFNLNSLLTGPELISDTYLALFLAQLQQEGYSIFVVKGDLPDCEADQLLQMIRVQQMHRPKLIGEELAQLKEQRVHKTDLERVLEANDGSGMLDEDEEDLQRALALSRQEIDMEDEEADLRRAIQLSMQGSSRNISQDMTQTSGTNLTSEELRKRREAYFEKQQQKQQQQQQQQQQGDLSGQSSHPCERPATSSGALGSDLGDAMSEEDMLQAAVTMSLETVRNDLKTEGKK", "how_it_was_run": "as §1"}, "BAP1": {"molecular_target": "T2, BAP1 (UniProt Q92560)", "T2 sequence (whole entry)": "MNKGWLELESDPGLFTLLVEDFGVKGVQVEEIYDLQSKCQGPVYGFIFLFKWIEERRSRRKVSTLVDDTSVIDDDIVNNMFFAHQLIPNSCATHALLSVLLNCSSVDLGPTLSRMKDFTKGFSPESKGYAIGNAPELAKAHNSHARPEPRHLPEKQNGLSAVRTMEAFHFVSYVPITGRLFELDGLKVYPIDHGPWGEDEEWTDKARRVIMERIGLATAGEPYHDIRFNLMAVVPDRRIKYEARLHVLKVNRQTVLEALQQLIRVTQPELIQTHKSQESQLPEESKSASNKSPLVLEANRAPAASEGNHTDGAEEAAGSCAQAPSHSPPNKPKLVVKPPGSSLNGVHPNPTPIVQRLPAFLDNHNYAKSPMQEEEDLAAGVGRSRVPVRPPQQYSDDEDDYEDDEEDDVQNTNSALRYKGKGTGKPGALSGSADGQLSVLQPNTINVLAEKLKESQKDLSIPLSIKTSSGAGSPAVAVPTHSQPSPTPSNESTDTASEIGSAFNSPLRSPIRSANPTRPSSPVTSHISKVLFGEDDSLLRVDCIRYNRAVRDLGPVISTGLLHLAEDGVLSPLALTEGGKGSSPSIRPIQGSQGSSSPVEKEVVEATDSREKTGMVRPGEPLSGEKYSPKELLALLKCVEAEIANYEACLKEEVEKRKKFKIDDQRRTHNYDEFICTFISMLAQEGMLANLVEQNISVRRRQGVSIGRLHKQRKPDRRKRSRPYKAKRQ", "how_it_was_run": "as §1"}, "EIF3F": {"molecular_target": "EIF3F (UniProt O00303)", "sequence (O00303 whole entry)": "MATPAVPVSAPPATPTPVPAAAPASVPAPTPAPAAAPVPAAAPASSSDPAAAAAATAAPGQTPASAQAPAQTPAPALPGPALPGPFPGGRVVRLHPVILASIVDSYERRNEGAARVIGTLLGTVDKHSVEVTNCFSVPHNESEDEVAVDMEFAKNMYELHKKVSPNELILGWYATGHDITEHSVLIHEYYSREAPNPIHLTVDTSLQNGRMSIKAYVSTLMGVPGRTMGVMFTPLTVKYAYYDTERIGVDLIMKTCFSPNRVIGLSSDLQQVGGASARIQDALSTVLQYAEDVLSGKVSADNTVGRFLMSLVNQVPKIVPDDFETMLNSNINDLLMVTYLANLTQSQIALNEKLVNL", "how_it_was_run": "as §1"}, "EIF3H": {"molecular_target": "EIF3H (UniProt O15372)", "sequence (O15372 whole entry)": "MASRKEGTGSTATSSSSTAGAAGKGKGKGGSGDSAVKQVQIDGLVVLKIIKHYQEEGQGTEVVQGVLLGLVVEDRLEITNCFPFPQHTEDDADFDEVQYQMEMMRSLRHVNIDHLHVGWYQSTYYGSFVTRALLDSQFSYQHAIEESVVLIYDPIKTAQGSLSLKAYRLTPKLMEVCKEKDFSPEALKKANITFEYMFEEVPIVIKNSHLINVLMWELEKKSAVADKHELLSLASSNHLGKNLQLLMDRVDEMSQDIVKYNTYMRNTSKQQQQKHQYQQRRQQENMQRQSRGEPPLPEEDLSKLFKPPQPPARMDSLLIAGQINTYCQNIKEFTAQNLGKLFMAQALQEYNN", "how_it_was_run": "as §1"}, "FAM105A": {"molecular_target": "T3, FAM105A (UniProt Q9NUU6)", "T3 sequence (whole entry)": "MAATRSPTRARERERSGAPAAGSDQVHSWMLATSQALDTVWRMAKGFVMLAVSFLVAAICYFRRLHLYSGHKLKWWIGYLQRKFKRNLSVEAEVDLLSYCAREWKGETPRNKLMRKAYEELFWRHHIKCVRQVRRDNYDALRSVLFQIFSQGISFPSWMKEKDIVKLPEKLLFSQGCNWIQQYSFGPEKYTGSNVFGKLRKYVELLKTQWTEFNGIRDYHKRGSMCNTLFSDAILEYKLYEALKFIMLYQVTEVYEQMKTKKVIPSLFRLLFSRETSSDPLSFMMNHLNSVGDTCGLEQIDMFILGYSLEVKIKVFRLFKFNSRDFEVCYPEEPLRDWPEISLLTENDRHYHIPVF", "how_it_was_run": "as §1"}, "OTUB1": {"molecular_target": "OTUB1 (UniProt Q96FW1)", "sequence (Q96FW1 whole entry)": "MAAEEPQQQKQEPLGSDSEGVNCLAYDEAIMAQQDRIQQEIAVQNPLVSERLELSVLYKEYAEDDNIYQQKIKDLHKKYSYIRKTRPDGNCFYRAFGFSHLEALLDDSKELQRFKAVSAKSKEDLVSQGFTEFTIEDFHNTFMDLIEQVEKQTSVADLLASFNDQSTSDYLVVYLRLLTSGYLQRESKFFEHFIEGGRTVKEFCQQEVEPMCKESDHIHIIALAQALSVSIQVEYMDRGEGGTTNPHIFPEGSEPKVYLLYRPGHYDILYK", "how_it_was_run": "as §1"}, "OTUD4": {"molecular_target": "T4, OTUD4 (UniProt Q01804)", "T4 sequence (whole entry)": "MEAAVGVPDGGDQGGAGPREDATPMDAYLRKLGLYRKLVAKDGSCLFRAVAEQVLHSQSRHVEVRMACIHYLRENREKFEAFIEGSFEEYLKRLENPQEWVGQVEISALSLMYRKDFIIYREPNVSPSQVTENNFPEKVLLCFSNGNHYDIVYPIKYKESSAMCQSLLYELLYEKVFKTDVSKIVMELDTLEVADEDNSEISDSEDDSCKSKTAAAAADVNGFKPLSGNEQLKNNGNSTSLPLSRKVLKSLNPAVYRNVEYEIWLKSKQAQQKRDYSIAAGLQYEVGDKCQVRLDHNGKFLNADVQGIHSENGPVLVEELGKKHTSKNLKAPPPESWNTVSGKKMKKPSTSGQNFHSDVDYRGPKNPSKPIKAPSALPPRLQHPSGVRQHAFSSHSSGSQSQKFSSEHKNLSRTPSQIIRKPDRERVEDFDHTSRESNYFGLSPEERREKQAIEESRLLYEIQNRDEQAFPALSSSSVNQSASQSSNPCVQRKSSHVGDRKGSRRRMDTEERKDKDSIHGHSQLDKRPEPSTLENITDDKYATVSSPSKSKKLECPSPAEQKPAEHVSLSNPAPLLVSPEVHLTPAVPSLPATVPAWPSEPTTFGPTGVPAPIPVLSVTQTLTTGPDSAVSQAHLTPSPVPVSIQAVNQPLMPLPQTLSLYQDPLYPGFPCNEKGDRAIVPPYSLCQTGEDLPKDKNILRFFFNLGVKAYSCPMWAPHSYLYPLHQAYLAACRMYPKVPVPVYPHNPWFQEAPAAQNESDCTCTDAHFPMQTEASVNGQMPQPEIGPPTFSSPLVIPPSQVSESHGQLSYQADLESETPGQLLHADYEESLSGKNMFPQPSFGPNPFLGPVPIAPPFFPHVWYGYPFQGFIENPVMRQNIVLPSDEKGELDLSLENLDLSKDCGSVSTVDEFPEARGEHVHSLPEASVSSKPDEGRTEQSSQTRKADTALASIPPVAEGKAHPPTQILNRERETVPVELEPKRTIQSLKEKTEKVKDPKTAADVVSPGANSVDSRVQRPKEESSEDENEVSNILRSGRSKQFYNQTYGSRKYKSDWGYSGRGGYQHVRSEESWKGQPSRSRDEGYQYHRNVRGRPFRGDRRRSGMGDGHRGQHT", "how_it_was_run": "as §1"}, "OTUD5": {"molecular_target": "T5, OTUD5 (UniProt Q96G74)", "T5 sequence (whole entry)": "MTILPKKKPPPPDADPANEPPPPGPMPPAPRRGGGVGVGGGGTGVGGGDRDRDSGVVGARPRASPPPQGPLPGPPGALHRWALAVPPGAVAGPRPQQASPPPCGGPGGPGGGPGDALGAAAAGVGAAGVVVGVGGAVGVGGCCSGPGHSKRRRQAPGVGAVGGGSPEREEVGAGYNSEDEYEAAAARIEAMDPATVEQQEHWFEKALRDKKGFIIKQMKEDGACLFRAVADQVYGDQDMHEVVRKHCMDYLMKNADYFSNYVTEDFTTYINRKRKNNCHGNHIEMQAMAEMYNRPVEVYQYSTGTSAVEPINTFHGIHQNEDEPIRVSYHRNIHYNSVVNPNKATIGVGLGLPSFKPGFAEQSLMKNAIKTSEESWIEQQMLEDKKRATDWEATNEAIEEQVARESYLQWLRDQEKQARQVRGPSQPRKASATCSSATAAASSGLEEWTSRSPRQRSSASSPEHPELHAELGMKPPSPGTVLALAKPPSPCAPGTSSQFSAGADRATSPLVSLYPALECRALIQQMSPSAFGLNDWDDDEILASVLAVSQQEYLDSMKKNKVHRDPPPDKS", "how_it_was_run": "as §1"}}, "note": "A number with no mark means an inactive call.", "data": [{"smiles": "O=C(CCl)NCc1noc(C2CC2)n1", "values": [{"measurement": "log2 ratio of Biotin-Ahx-Ub-VS probe labelling", "setting": "ALG13", "result": 0.174}, {"measurement": "log2 ratio of Biotin-Ahx-Ub-VS probe labelling", "setting": "ATXN3", "result": -0.198}, {"measurement": "log2 ratio of Biotin-Ahx-Ub-VS probe labelling", "setting": "BAP1", "result": "-1.08 (active)"}, {"measurement": "log2 ratio of Biotin-Ahx-Ub-VS probe labelling", "setting": "EIF3F", "result": -0.262}, {"measurement": "log2 ratio of Biotin-Ahx-Ub-VS probe labelling", "setting": "EIF3H", "result": 0.143}, {"measurement": "log2 ratio of Biotin-Ahx-Ub-VS probe labelling", "setting": "FAM105A", "result": 0.00371}, {"measurement": "log2 ratio of Biotin-Ahx-Ub-VS probe labelling", "setting": "OTUB1", "result": -0.305}, {"measurement": "log2 ratio of Biotin-Ahx-Ub-VS probe labelling", "setting": "OTUD4", "result": -0.405}, {"measurement": "log2 ratio of Biotin-Ahx-Ub-VS probe labelling", "setting": "OTUD5", "result": -0.391}]}]}
